The values that follow come from PubChem BioAssay (NCI).

The structures appear in SMILES notation. This is part of a sample that, as a whole, favours compounds with a hit. Of some 83,000 tested, about 20% had one in any assay.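 Interpretation: 100, growth as untreated; towards 0, rising growth inhibition; 0, no net growth; 0 to -100, cell death. Compounds scoring below 10 were considered active.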 Values without a mark were called inactive. The source made the active and inactive calls.

Among the test systems are NCI-H23 lung; NCI-H226 lung; NCI-H322M lung; HOP-62 NSCLC; NCI-H460 lung; HOP-92 NSCLC; NCI-H522 lung; A549/ATCC NSCLC; 786-0 renal; COLO 205 colon.
What all share (experiment): NCI-60 one-dose screen, 48 h (100 = growth as untreated, 0 = no growth, -100 = all killed)
Conditions in all cases: 10 µM unless noted

With `O=C(c1ccc(Cl)cc1)N1CCN(c2ccnc3cc(Cl)ccc23)CC1`, the growth is 98.4% in the assay with NCI-H23 lung; 87.3% in the assay with NCI-H226 lung; 96.5% in the assay on NCI-H322M lung; 102% with HOP-62 NSCLC; 96.2% in the assay with NCI-H460 lung; 83.7% in the assay on HOP-92 NSCLC. The growth is 56.5% with NCI-H522 lung, 87% in the assay on A549/ATCC NSCLC, 93.5% in the assay on 786-0 renal and 101% in the assay on COLO 205 colon.
Turning to `CCN(CC)c1nc(SCc2ccccc2Cl)ncc1C`, the growth is 103% with NCI-H23 lung; 81.8% in the assay on NCI-H226 lung; 121% in the assay on NCI-H322M lung; 93.1% with HOP-62 NSCLC; 106% in the assay on NCI-H460 lung; 56% with HOP-92 NSCLC. In addition, the growth is 99% with NCI-H522 lung, 95% with A549/ATCC NSCLC, 106% in the assay on 786-0 renal and 112% in the assay with COLO 205 colon.
On to `Cc1nnc(NC(=O)c2nc(S(=O)(=O)Cc3ccc(F)cc3)ncc2Cl)s1`, for which the growth was 90.5% in the assay with NCI-H23 lung; 98.7% in the assay with NCI-H226 lung; 93.8% with NCI-H322M lung; 86.1% with HOP-62 NSCLC; 105% in the assay with NCI-H460 lung; -85.7% (active) in the assay on HOP-92 NSCLC. Moreover, the growth in the assay on NCI-H522 lung was -67.3% (active); with A549/ATCC NSCLC, 79.3%; in the assay with 786-0 renal, 48.3%; in the assay with COLO 205 colon, -18.8% (active).
Regarding `O=C(Cc1ccccc1)Nc1nc(O)c(/C=C2\C(=O)C=Cc3ccccc32)s1`, the growth with NCI-H23 lung was 90.7%; in the assay with NCI-H226 lung, 100%; in the assay on NCI-H322M lung, 98.2%; in the assay on HOP-62 NSCLC, 107%; in the assay on NCI-H460 lung, 99.4%; in the assay with HOP-92 NSCLC it was 85.2%. Also, the growth with NCI-H522 lung is 90.5%; in the assay on A549/ATCC NSCLC it was 101%; with 786-0 renal, 102%; in the assay on COLO 205 colon, 111%.
Regarding `O=C(NNC(=O)c1ccc(-n2cc(-c3ccccc3)nn2)cc1)Nc1ccccc1`, the growth in the assay on NCI-H23 lung was 97.6%; in the assay on NCI-H226 lung it was 99.6%; in the assay with NCI-H322M lung, 108%; in the assay on HOP-62 NSCLC it was 94.8%; in the assay on NCI-H460 lung, 109%; in the assay on HOP-92 NSCLC, 98.8%. The growth in the assay with NCI-H522 lung was 108%; in the assay on A549/ATCC NSCLC, 102%; in the assay on 786-0 renal it was 104%; in the assay on COLO 205 colon, 111%.
In the case of `COc1ccccc1Nc1nc2c(s1)C1=CC[C@H]3[C@@H]4CC[C@H]([C@H](C)CCCC(C)C)[C@@]4(C)CC[C@@H]3[C@@]1(C)CC2`, the growth with NCI-H23 lung was 93.3%; with NCI-H226 lung, 103%; in the assay with NCI-H322M lung, 101%; with HOP-62 NSCLC, 95.9%; with NCI-H460 lung, 108%; in the assay on HOP-92 NSCLC, 90.8%. The growth with NCI-H522 lung was 106%; with A549/ATCC NSCLC it was 103%; in the assay on 786-0 renal, 114%; in the assay with COLO 205 colon it was 106%.
With `CCN(CC)CCNC(=O)c1cn2ncnc(Oc3ccc(NC(=O)Nc4ccc(Cl)c(C(F)(F)F)c4)c(F)c3)c2c1C`, the growth in the assay with NCI-H23 lung is -37.4% (active); with NCI-H226 lung, 73.9%; in the assay on NCI-H322M lung, 34.4%; in the assay with HOP-62 NSCLC, 36.5%; in the assay with NCI-H460 lung, -67% (active); in the assay on HOP-92 NSCLC it was 22.1%. Further, the growth was -52.3% (active) with NCI-H522 lung, 4.56% (active) in the assay with A549/ATCC NSCLC, -86.1% (active) in the assay on 786-0 renal and -59.5% (active) in the assay with COLO 205 colon.
As to `Cc1ccc(C2=Nc3c(N)ncnc3NC(c3ccc4c(c3)OCO4)C2)cc1` (stereo not given), the growth in the assay on NCI-H23 lung is 74.3%; in the assay on NCI-H226 lung, 85.1%; in the assay on NCI-H322M lung, 102%; with HOP-62 NSCLC, 64.5%; with NCI-H460 lung it was 42.4%; in the assay with HOP-92 NSCLC, 8.52% (active). For the same compound, the growth in the assay on NCI-H522 lung is 47.2%; in the assay on A549/ATCC NSCLC, 56.4%; in the assay on 786-0 renal, 80.8%; in the assay on COLO 205 colon it was 37.3%.
Turning to `CCOC(=O)C#Cc1c(C(=O)OCC)nnn1[C@@H]1O[C@H](CO)[C@H]2OC3(CCCCC3)O[C@H]21`, the growth is 93.9% with NCI-H23 lung; 80.7% in the assay on NCI-H226 lung; 98% in the assay with NCI-H322M lung; 110% in the assay with HOP-62 NSCLC; 98.5% in the assay with NCI-H460 lung; 54.5% with HOP-92 NSCLC. Besides, the growth with NCI-H522 lung was -25.2% (active); with A549/ATCC NSCLC it was 95.2%; in the assay on 786-0 renal, 66.9%; in the assay with COLO 205 colon it was -27.2% (active).
Consider `Nc1ncnc2c1N=C(c1ccc(Cl)cc1)CC(c1ccc3c(c1)OCO3)N2` (stereo not given), for which the growth was 100% in the assay with NCI-H23 lung; 90.8% with NCI-H226 lung; 112% in the assay on NCI-H322M lung; 88.1% with HOP-62 NSCLC; 103% with NCI-H460 lung; 59.8% with HOP-92 NSCLC. In addition, the growth is 89.7% in the assay on NCI-H522 lung, 98.4% in the assay on A549/ATCC NSCLC, 91.6% with 786-0 renal and 98.6% with COLO 205 colon.
With `CCCCC[C@@H]1Cc2cc(O)c(C(=O)O)c3c2[C@H](C[C@]2(OC[C@@H](CC(=O)[C@@](C)(CC)C(=O)OC)[C@@H]2C)O3)O1`, the growth in the assay with NCI-H23 lung was 112%; with NCI-H226 lung it was 92.1%; in the assay with NCI-H322M lung, 105%; in the assay on HOP-62 NSCLC, 117%; in the assay with NCI-H460 lung it was 109%; in the assay with HOP-92 NSCLC, 113%. Also, the growth was 117% in the assay on NCI-H522 lung, 107% in the assay on A549/ATCC NSCLC, 108% in the assay with 786-0 renal and 145% with COLO 205 colon.
Consider `COC1C[C@H](O[C@@H]2C[C@H](O[C@@H]3C[C@H](O[C@@H]4C(=O)c5c(cc6cc(O[C@H]7C[C@@H](O[C@H]8C[C@@H](O)[C@H](O)C(C)O8)[C@H](O)C(C)O7)c(C)c(O)c6c5O)C[C@H]4C(OC)C(=O)[C@@H](O)[C@@H](C)O)OC(C)[C@H]3O)OC(C)[C@@H]2O)OC(C)[C@@H]1O` (stereo not given in full), for which the growth is -1.75% (active) in the assay on NCI-H23 lung; 3.22% (active) in the assay with NCI-H226 lung; 6.22% (active) with NCI-H322M lung; -7.62% (active) in the assay on HOP-62 NSCLC; 6.26% (active) in the assay with NCI-H460 lung; -12.1% (active) with HOP-92 NSCLC. For the same compound, the growth was -33.1% (active) with NCI-H522 lung, 1.74% (active) in the assay with A549/ATCC NSCLC, -5.74% (active) in the assay on 786-0 renal and -78.3% (active) in the assay with COLO 205 colon.
Turning to `COc1ccc(Cc2cc(-c3ccccc3)nn(Cc3ccccc3)c2=O)cc1OC`, the growth with NCI-H23 lung is 39.4%; in the assay with NCI-H226 lung it was 52%; with NCI-H322M lung, 82.4%; with HOP-62 NSCLC, 69.1%; in the assay with NCI-H460 lung, 33.9%; in the assay on HOP-92 NSCLC, 28%. Also, the growth in the assay on NCI-H522 lung is 37%; in the assay on A549/ATCC NSCLC it was 20%; with 786-0 renal it was 35.8%; in the assay on COLO 205 colon, 9.24% (active).
